Data on 17 compounds can be found in PubChem BioAssay.

Assay [1] concerns the target Albumin (Bos taurus) (UniProt P02769). The assay can be described thus: compounds binding labelled BSA control protein – biochemical, small-molecule microarray, Alexa647 label, 635/667 nm fluorescence, artefact control for SMM control protein annotation, profiling panel (AID 1118).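 Note: score merges 667 nm emission intensity and signal-to-noise per printed compound spot.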 The settings on record: BSA-A647 binding, fluorescence 635 nm, higher = more signal.
Assay [2] in a line: probe aXIP binding to arrayed compounds – biochemical, NeuroSMM set, 635/667 nm fluorescence, primary screen (AID 1119).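 Note: probe is the protein aXip251-270 applied at 1 µg/mL to compound-printed slides; binding of probe to printed compounds measured as 667 nm fluorescence plus signal to noise.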 The conditions noted are these: small-molecule microarray, higher = more signal, called active from +8 up or from −8 down.
A short description of assay [3]: probe aNOTCH3 binding on compound microarray – biochemical, small-molecule microarray, 635/667 nm fluorescence, primary screen (AID 1120).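 Note: probe is a biotin-tagged antibody raised against NOTCH3 rather than NOTCH3 protein; score merges spot fluorescence near 667 nm with spot signal to noise.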 The conditions noted are these: higher = more signal.
Assay [4] can be described thus: probe aNOTCH2 binding on compound microarray – biochemical, small-molecule microarray, 635/667 nm fluorescence, primary screen (AID 1121).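 Note: score merges feature fluorescence read at 667 nm with its signal to noise.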 The conditions noted are these: higher = more signal.
The target in assay [5] is Carbonic anhydrase 2 (Homo sapiens) (UniProt P00918). Kind of assay: compounds binding carbonic anhydrase 2 – biochemical, small-molecule microarray, Alexa647-labelled CAII, profiling panel (AID 1122). The conditions noted are these: CAII-A647 binding fluorescence, higher = more signal.
The nature of assay [6]: COS7 lysate on small-molecule microarray, probe aHis, 635 nm (AID 1123).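 Note: z-score combines 667nm fluorescence intensity with signal-to-noise per printed compound spot.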 The settings on record: COS7 cell lysate, fluorescence, higher = more signal.
Assay [7] in a line: probe aLAP1 signal on lysate-treated microarray – cell lysate, small-molecule microarray, COS7 lysate, primary screen (AID 1124).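 Note: lysate comes from COS7 cells expressing LAP1 and is applied at 0.3 µg/mL; score merges spot fluorescence near 667 nm with signal-to-noise over triplicate slides.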 The settings on record: probe aLAP1, fluorescence, higher = more signal.
For assay [8], the system named is Sam68 (KHDRBS1). The assay can be described thus: compounds binding KHDRBS1 protein – biochemical, small-molecule microarray, 635 nm fluorescence, primary screen (AID 1125).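 Note: score merges 667 nm channel intensity with signal to noise over triplicate slides.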 The settings on record: higher = more signal.
In assay [9] the test system is Chordin-like protein 2 (CHRDL2). Kind of assay: compounds binding chordin-like 2 – biochemical, small-molecule microarray, 635 nm fluorescence, primary screen (AID 1126).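 Note: printed compound slides probed with Chrdl2 protein at 4 µg/mL for 1 h at 4 C; score merges 667 nm emission intensity with signal to noise over three replicate slides.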 The settings on record: fluorescence 635 nm, higher = more signal.
Assay [10] addresses Concanavalin-A (Canavalia ensiformis) (UniProt P02866). Kind of assay: compounds binding concanavalin A lectin – biochemical, small-molecule microarray, Alexa647 label, 635 nm, artefact control for SMM control protein annotation, primary screen (AID 1127).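 Note: z combines 667 nm emission intensity with signal-to-noise across three replicate slides.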 The conditions noted are these: ConA-A647 binding fluorescence, higher = more signal.

Active and inactive are the calls of the source.

Sequence of Albumin (Bos taurus) (P02769 whole entry, looked up): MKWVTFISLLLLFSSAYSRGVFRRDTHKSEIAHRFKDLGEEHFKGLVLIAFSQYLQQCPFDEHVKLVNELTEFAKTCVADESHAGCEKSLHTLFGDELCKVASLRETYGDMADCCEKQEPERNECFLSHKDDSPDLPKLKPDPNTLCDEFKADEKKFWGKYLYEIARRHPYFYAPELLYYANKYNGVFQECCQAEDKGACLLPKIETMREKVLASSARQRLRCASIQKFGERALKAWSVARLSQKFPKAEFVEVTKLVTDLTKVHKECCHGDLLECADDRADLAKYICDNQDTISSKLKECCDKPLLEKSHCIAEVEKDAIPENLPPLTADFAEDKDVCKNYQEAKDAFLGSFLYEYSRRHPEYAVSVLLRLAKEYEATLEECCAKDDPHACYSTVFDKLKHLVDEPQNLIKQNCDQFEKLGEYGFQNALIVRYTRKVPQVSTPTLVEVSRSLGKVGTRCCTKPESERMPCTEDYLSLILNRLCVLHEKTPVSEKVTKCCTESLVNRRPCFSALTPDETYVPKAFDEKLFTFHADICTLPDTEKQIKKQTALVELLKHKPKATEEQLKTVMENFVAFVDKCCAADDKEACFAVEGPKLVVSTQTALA
Sequence of Concanavalin-A (Canavalia ensiformis) (P02866 whole entry, looked up): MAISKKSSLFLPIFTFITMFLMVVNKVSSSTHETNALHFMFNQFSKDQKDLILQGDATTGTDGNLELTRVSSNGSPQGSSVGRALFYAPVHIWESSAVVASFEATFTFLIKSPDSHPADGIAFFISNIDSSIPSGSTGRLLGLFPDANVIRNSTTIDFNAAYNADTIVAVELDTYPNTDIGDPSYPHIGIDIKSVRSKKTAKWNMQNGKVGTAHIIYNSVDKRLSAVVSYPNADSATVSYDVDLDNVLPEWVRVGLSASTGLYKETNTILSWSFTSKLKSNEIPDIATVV

In the case of `CO[C@H]1COC(=O)CC=C[C@H](C)COC(=O)[C@@H](C)NC(=O)CC=C[C@@H]1C`, the composite z-score was -0.854 in assay [1]; -0.179 in [3]; -0.14 in [4]; -0.532 in assay [5]; -1.13 in assay [6]; 0.487 in assay [7]. Besides, the composite z-score was 0.339 in assay [8], 1.56 in assay [9] and -0.582 in [10]. The composite Z-score in assay [2] is 0.842 (inactive).

As for `C[C@@H](c1ccccc1)N1C(=O)[C@H]2[C@H]3[C@H](O)[C@H](O)CC(=NO[C@@H]4O[C@H](CO)[C@@H](O)[C@H](O)[C@H]4O)[C@H]3CC[C@H]2C1=O`, the composite z-score is 0.0673 in assay [1]; 0.0259 in [3]; 0.012 in [4]; -0.0193 in [5]; 0.0007 in assay [6]; 0.554 in assay [7]. The composite z-score in assay [8] came out at 0.648; in [9], 0.373; in assay [10], 0.44. In addition, the composite Z-score in [2] is -0.154 (inactive).

For the compound `CCCNC(=O)OC[C@H]1O[C@H](CCON=Cc2ccc(C(=O)N3[C@H](c4ccc(C)cc4)[C@@H](C)CC[C@H]3C(=O)OC)cc2)C=C[C@@H]1Oc1ccc(OC)cc1`, the composite z-score is 0.315 in [1]; -0.321 in [3]; -0.172 in assay [4]; -0.0309 in assay [5]; 0.526 in assay [6]; 0.735 in assay [7]. In addition, the figures for the composite z-score in [8], in assay [9] and in assay [10] were 1.08, 0.274 and 0.279, respectively. Further, the composite Z-score in [2] was 0.0856 (inactive).

As to `CC(CCN1CCCCc2nc(C)c(C)cc21)=NOC[C@@H](C)[C@H](OCc1ccccc1)C(C)C`, the composite z-score in assay [1] was -0.303; in assay [3] it was -0.427; in assay [4], -0.298; in assay [5], -0.497; in [6], -0.31; in [7] it was -0.899. For the same compound, the composite z-score in assay [8] is -0.758; in assay [9], -1.78; in assay [10], -1.88. Besides, the composite Z-score in assay [2] was -0.461 (inactive).

`C[C@@H]1NC(=O)[C@@H](C)COC(=O)[C@H](C)NC(=O)[C@@H](C)COC1=O`: the composite z-score in [1] was 0.591; in assay [3], -0.0339; in assay [4], -0.0907; in assay [5] it was 0.394; in assay [6], 0.1; in assay [7], -0.706. The composite z-score in [8] turned out to be 0.769; in [9], 0.316; in assay [10], 0.513. Further, the composite Z-score in assay [2] was -0.152 (inactive).

For `CC(C)CON=C1C[C@@H](O)[C@@H](O)[C@@H]2[C@@H]3C(=O)N(C4CCCCC4)C(=O)[C@@H]3CC[C@H]12`, the composite z-score in [1] was 0.536; in assay [3], 0.0021; in assay [4], -0.125; in assay [5], 0.445; in assay [6], 0.84; in assay [7], 0.606. Besides, the values for the composite z-score in [8], in [9] and in assay [10] were 1.3, 0.25 and 1.11, respectively. Further, the composite Z-score in [2] is -0.409 (inactive).

Turning to `CC(CCN1CCCc2nc(C)c(C)cc21)=NO[C@@H](C)c1cc(-c2c(C)cc(C)cc2C)no1`, the composite z-score in assay [1] was 0.177; in [3], 0.0789; in assay [4], -0.0668; in assay [5] it was 0.0276; in assay [6], 0.517; in [7], 0.138. In addition, the values for the composite z-score in [8], in assay [9] and in [10] were 1.04, 0.9 and 0.778, respectively. For the same compound, in [2], the composite Z-score was 0.121 (inactive).

As to `CCOC(=O)[C@H](CC(C)C)NC(=O)CCC1CC(OC(=O)NCCc2ccc(F)cc2)CC2(CCCC(COC(=O)NCCc3ccccc3OC)O2)O1` (stereo not given in full), the composite z-score in [1] was 0.788; in assay [3] it was -0.0647; in assay [4], -0.0781; in assay [5] it was 0.56; in [6] it was 0.907; in assay [7], 0.419. Further, the composite z-score in [8] turned out to be 1.29; in [9], 0.337; in assay [10], 1.09. Moreover, in assay [2], the composite Z-score is 0.0516 (inactive).

For the compound `CC(C)=CCCC(C)=CCON=C1C[C@@H](O)[C@@H](O)[C@@H]2[C@@H]3C(=O)N(c4ccc(F)cc4F)C(=O)[C@@H]3CC[C@H]12`, the composite z-score is 0.477 in assay [1]; 0.164 in assay [3]; -0.0662 in [4]; 0.514 in [5]; 1.31 in assay [6]; 0.402 in assay [7]. The composite z-score in assay [8] was found to be 1.24; in assay [9] it was 0.812; in assay [10] it was 0.629. Further, the composite Z-score in assay [2] is -0.356 (inactive).

Regarding `CC[C@@H](c1ccccc1)n1c(=O)n2n(c1=O)[C@H]1[C@H](O)[C@@H]3O[C@@H]3C(=NOC[C@@H](O)COCc3ccco3)[C@H]1CC2`, the composite z-score in assay [1] is -0.368; in assay [3] it was -0.232; in [4] it was -0.133; in [5] it was 0.04; in [6] it was -0.997; in assay [7] it was -0.955. Further, the values for the composite z-score in assay [8], in assay [9] and in assay [10] were -0.758, 0.726 and -0.757, respectively. Also, the composite Z-score in assay [2] was 0.615 (inactive).

On to `CON=C[C@@H](C)[C@H](OCc1ccccc1)C(C)C`, for which the composite z-score was -0.784 in [1]; -0.0647 in assay [3]; -0.162 in [4]; -0.269 in assay [5]; -0.606 in assay [6]; -0.0291 in assay [7]. Further, the composite z-score was -0.295 in assay [8], 0.54 in assay [9] and -0.413 in assay [10]. For the same compound, in [2], the composite Z-score is -0.47 (inactive).

For the compound `COC(=O)CC=C[C@@H](C)[C@@H](C=NO[C@@H]1O[C@H](COC(C)=O)[C@@H](OC(C)=O)[C@H](OC(C)=O)[C@H]1OC(C)=O)NS(=O)(=O)c1ccc(C)cc1`, the composite z-score in [1] was -0.228; in assay [3], -0.0111; in assay [4], -0.0984; in [5], -0.701; in assay [6], -0.323; in assay [7] it was -0.045. For the same compound, the values for the composite z-score in assay [8], in assay [9] and in assay [10] were 0.682, -0.051 and -0.909, respectively. Moreover, the composite Z-score in assay [2] was 0.504 (inactive).

For `CCCNC(=O)OC[C@H]1O[C@H](CCON=C(C)CCN2CCCc3nc(C)c(C)cc32)C=C[C@@H]1Oc1ccc(OC)cc1`, the composite z-score in [1] is 0.727; in assay [3], 0.0894; in [4], -0.0846; in [5], 0.147; in assay [6], 1.21; in assay [7], 0.0156. The composite z-score in assay [8] stood at 1.29; in assay [9] it was 0.0783; in [10], 0.925. For the same compound, the composite Z-score in [2] is 0.475 (inactive).

With `O=C(NN=C1C[C@@H](O)[C@@H](O)[C@@H]2[C@@H]3C(=O)N(C[C@@H]4CCCO4)C(=O)[C@@H]3CC[C@H]12)OCc1ccccc1`, the composite z-score is 0.534 in assay [1]; 0.0522 in [3]; -0.0081 in assay [4]; -0.273 in assay [5]; 0.109 in [6]; -0.0716 in assay [7]. In addition, the figures for the composite z-score in [8], in assay [9] and in assay [10] were -0.534, -0.187 and 0.305, respectively. Also, the composite Z-score in assay [2] was 0.42 (inactive).

For the compound `CCOC(=O)[C@H](CC(C)C)NC(=O)CCC1CC(OC(=O)NCCc2ccc(F)cc2)CC2(CCCC(COC(=O)NCCOc3ccccc3)O2)O1` (stereo not given in full), the composite z-score in assay [1] is 0.671; in assay [3], 0.0496; in [4] it was -0.0971; in assay [5] it was 0.193; in assay [6] it was 1.31; in [7], -0.0164. Also, the values for the composite z-score in assay [8], in assay [9] and in assay [10] were 1.23, 0.324 and 0.931, respectively. Further, in assay [2], the composite Z-score is 0.0308 (inactive).

Turning to `COc1ccc(O[C@H]2C=C[C@@H](c3ccccc3)O[C@@H]2CON=C(C)C)cc1`, the composite z-score is 0.0254 in [1]; 0.201 in [3]; -0.0548 in assay [4]; 0.153 in [5]; 0.136 in assay [6]; -0.0187 in assay [7]. Besides, the composite z-score in assay [8] is -1.05; in assay [9], 0.0435; in assay [10], 0.0731. For the same compound, in assay [2], the composite Z-score was 0.537 (inactive).

For the compound `CO[C@H]1COC(=O)[C@@H](C)COC(=O)[C@H](C)NC(=O)CC=C[C@H]1C`, the composite z-score in assay [1] is -0.859; in [3], -0.038; in [4] it was -0.0907; in assay [5], -0.328; in assay [6] it was -0.866; in [7], -0.225. Further, the composite z-score was 0.486 in assay [8], 1.27 in assay [9] and -0.99 in [10]. Besides, the composite Z-score in assay [2] was 0.111 (inactive).
